Reference: PubChem BioAssay (NCATS)
Results filed as inconclusive are left out. A number with no mark means an inactive call. The call rests on the fitted dose curve; in most records, active means well fitted curve in the direction sought with a large enough effect; inconclusive means small, poorly fitted or top-dose-only effect, or another doubt; inactive means no such curve, though single readings can be large or run the other way.

Molecular target: Glucagon-like peptide 1 receptor (Homo sapiens) (UniProt P43220)
Sequence (P43220 whole entry, looked up): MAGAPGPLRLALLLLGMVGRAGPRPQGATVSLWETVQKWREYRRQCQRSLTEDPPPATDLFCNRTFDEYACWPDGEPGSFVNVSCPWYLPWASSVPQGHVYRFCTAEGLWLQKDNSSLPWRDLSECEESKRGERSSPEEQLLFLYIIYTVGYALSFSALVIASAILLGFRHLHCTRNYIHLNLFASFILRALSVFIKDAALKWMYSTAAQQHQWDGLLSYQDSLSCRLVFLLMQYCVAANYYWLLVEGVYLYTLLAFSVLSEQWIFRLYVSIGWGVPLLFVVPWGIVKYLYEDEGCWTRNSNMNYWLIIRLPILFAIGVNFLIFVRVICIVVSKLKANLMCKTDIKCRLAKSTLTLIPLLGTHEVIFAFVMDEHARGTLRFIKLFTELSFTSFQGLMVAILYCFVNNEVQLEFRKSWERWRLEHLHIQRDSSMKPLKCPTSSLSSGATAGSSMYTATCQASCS
Experiment: qHTS of GLP-1 Receptor Agonists: LOPAC Validation (AID 624148);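 further: luminescence from a luciferase reporter switched on by cAMP; 0% is about no effect; higher luminescence signal means agonism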
Conditions: GLP-1R agonist cell assay; series mostly up to 46.1 µM; activation: at the top concentration
Text: The overall goal of this project was to develop a novel assay for discovering small molecule ligands for class B1 G protein-coupled receptors (GPCRs). Very few agonists (or inverse agonists) with generally weak activity for this entire group of physiologically important receptors are known to date. To establish proof-of-principle that this critical bottleneck can be overcome with a suitable screening approach, our studies focused on the class B1 receptor for glucagon-like peptide-1 (GLP-1R), a potential therapeutic target for diabetes and neurodegenerative disease.
The assay was developed in a "mix and measure" format using a cell-based functional readout. Toward this goal, stably transfected HEK293 cell clones were established that co-express (i) a cAMP-responsive luciferase reporter gene, and (ii) GLP-1Rs that upon ligand interaction either stimulate (agonists) or inhibit (inverse agonists) luciferase activity. In different cell lines to be used for screening, expressed GLP-1Rs are specifically optimized for high sensitivity detection of either weak agonists (hypersensitive receptor) or inverse agonists (constitutively active receptor mutant). In addition, control cell lines were developed that express either the cAMP-responsive reporter gene without recombinant GLP-1Rs (enabling initial exclusion of GLP-1R independent effects of candidate probes), or the reporter gene together with wild type GLP-1Rs (for confirmation of probe activity at this receptor), or the reporter gene in combination with the constitutively active orphan receptor GPR119 (enabling initial exclusion of GLP-1R independent inhibitory effects of candidate inverse agonists).
To that end, this assay was optimized for 1536-well format and screened against the MLSMR.
NIH Molecular Libraries Probe Production Network [MLPCN]
NIH Chemical Genomics Center [NCGC]
PI Name: Martin Beinborn, Tufts Medical Center
In a white solid 1536-well plate, 6 uL of cells are dispensed in DMEM without phenol red, 10% Nu serum, and 1% pen-strep medium. The plates are then incubated for 12 hours at 37 deg C at 5% CO2 before 23 nL of compounds are added. After a 4-6 hr incubation at37 deg C and 5% CO2, 3 uL of detection reagent are added and after a 12 min incubation at RT, a luminescent read is obtained on the ViewLux.

Structure (SMILES) | activation
CC(C)c1ccc2c(c1)c(SC(C)(C)C)c(CC(C)(C)C(=O)O)n2Cc1ccc(Cl)cc1 | -1.61%
O=c1cc(N2CCOCC2)oc2c(-c3ccccc3)cccc12 | 1.77%
CC1(C)C(=O)N(CCN2CCC(C(=O)c3ccc(F)cc3)CC2)c2ccccc21 | 0.79%
OC(CN1CCN(c2cccc(Cl)c2)CC1)C(c1ccccc1)c1ccccc1 (configuration not stated) | -1.64%
CC(=O)N1CCN(c2ccc(OC[C@H]3CO[C@](Cn4ccnc4)(c4ccc(Cl)cc4Cl)O3)cc2)CC1 | -0.988%
CCN(CC)C(=S)SSC(=S)N(CC)CC | -2.74%
CCOC(=O)C(C)Oc1cccc2c(=O)n(CC(=O)Nc3ccc4c(c3)OCCO4)ccc12 (configuration not stated) | -1.31%
Nc1ccn([C@@H]2O[C@H](CO)[C@@H](O)C2O)c(=O)n1 (some centres not stated) | -1.07%
C[C@@H](N)C1CCC(C(=O)Nc2ccncc2)CC1 (some centres not stated) | 0.268%
NNc1nncc2ccccc12 | -1.06%
O=C(c1ccccc1)c1ccc2n1CCC2C(=O)O (configuration not stated) | -2.01%
Cc1cc(O)c2c(c1)C(=O)c1cc(O)cc(O)c1C2=O | 7.49%
COc1ccccc1N1CCN(CCN(C(=O)C2CCCCC2)c2ccccn2)CC1 | -1.73%
O=c1c(O)c(-c2ccc(O)cc2O)oc2cc(O)cc(O)c12 | 0.938%
COc1ccc2cc([C@H](C)C(=O)O)ccc2c1 | -0.362%
NCCCCNCCCN | -1.2%
CC(=O)O[C@H]1C(=O)[C@@]2(C)C([C@H](OC(=O)c3ccccc3)[C@]3(O)C[C@H](OC(=O)[C@H](O)[C@@H](NC(=O)c4ccccc4)c4ccccc4)C(C)=C1C3(C)C)[C@]1(OC(C)=O)CO[C@@H]1C[C@@H]2O (some centres not stated) | 3.42%
COc1cc2nc(N3CCN(C(=O)C4CCCO4)CC3)nc(N)c2cc1OC (configuration not stated) | 1.36%
Oc1ccc(-c2nc(-c3ccc(F)cc3)c(-c3ccncc3)[nH]2)cc1 | 4.86%

Structure (SMILES) | activation
Cc1cccc(C#Cc2ccccc2)n1 | 9.84%
Nc1nc(OCc2ccccc2)c2[nH]cnc2n1 | 1.1%
O=c1c(O)c(-c2cc(O)c(O)c(O)c2)oc2cc(O)cc(O)c12 | 0.658%
O=C1c2c(O)cc(O)cc2OC(c2ccc(O)c(O)c2)C1O (configuration not stated) | -1.15%
NC(=NCc1ccccc1)NC(=O)c1nc(Cl)c(N)nc1N | 1.78%
O=C(CCc1ccc(O)cc1)c1c(O)cc(O)cc1O | 4.32%
O=C(O)c1cccnc1Nc1cccc(C(F)(F)F)c1 | -0.971%
Cc1c(OCC(F)(F)F)ccnc1CS(=O)c1nc2ccccc2[nH]1 (configuration not stated) | -1.29%
O=c1ccc2ccc(O)c(O)c2o1 | -0.709%
O=Nc1c(-c2c(O)[nH]c3cc(Br)ccc23)[nH]c2ccccc12 | -0.953%
CN(C)CCCC1(c2ccc(F)cc2)OCc2cc(C#N)ccc21 (configuration not stated) | 4.56%
COc1cc2c(cc1OC)C1CC(=O)C(CC(C)C)CN1CC2 (configuration not stated) | 7.76%
Oc1ccc2ccccc2c1SSc1c(O)ccc2ccccc12 | -1.27%
Nc1nc(N)c(N=O)c(OCC2CCCCC2)n1 | 7.14%
O=C1NC(=O)C(c2ccccc2[N+](=O)[O-])=C1Nc1ccc(O)c(Cl)c1 | -1.51%
O=C1c2ccccc2-c2n[nH]c3cccc1c23 | 6%
CC1(C)NC(=O)N(c2ccc([N+](=O)[O-])c(C(F)(F)F)c2)C1=O | -1.62%
C[C@H](Cc1ccc(O)c(O)c1)[C@@H](C)Cc1ccc(O)c(O)c1 | 10.1%
